Source: PubChem BioAssay
NR0B1 inh: inhibits human nuclear receptor DAX1. P51843. HEK293 Gal4-DAX1 luciferase reporter, luminescence. inhibition, % at 6.75 µM. actives 0.99% (n = 340,000). AID 504766;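 active means inhibition above the mean over all tested compounds plus 3 SD, cut at about 4.2% in these data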;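 further: inhibition shows as a rise in luminescence from relieved DAX1 repression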
Target sequence (P51843 207-470 limits assumed): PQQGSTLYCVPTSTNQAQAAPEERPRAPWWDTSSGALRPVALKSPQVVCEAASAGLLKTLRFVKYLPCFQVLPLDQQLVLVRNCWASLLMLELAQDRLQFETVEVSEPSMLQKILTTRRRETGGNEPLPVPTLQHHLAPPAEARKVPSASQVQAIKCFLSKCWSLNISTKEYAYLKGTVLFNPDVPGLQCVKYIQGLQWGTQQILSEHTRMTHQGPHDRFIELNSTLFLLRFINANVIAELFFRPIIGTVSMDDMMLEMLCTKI
FXN GAA850 act: activators of GAA850 frataxin (FXN) promoter; HEK293 lucGAA850 FXN promoter luciferase reporter, 24 h; percent of 10 µM SAHA response; activation, % at 6 µM; actives 0.56% (n = 360,000);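 active means activation above the average of all compounds screened plus 3 SD, cutoff fixed separately per campaign, cut at about 7.5% in these data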
HSF1 activator: increases HSF-1 driven luciferase reporter signal. actives 1.7% (n = 300,000). activation, % at 9 µM. AID 504408. NIH3T3-HGL HSF-1 luciferase reporter, MG132, 8 h; 100% = twice DMSO control signal;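 active means mean replicate activation of at least 50% with a set share of replicates each reaching 50%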
AHR activator: activators of human aryl hydrocarbon receptor | P35869 | AHR-responsive luciferase reporter cells, luminescence | activation, % at 5 µM | actives 2.5% (n = 320,000) | AID 2796; in the data active means activation above about 47%
HSF1 inhib: HSF1 inhibition. NIH3T3-HGL HSE-luciferase, MG132-induced, luminescence 8 h; hits give low values. activity change, negative = inhibition, % at 7.5 µM (by protocol). actives 0.77% (n = 300,000);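 active means more than half of replicate wells show activity change below -50%, luminescence cut by over half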;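 further: luciferase reports HSF-1 transcriptional activity via heat shock element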
Hits are given with their value; – = inactive; · = no result shown. In the library only some 5.4% were active in any assay of this set; here they are far more common.

SMILES | NR0B1 inh | FXN GAA850 act | HSF1 activator | AHR activator | HSF1 inhib
Cc1c(C#N)c(NC(=O)CCl)n(Cc2ccc(F)cc2)c1C | – | – | – | – | –
Cc1cc(C)cc(OCC(O)CN2CC(C)OC(C)C2)c1 (stereo not given) | 6.5 | – | – | – | -63
CCOC(=O)N1CCN(S(=O)(=O)c2ccc3c(c2)OCC(=O)N3)CC1 | – | – | – | – | -52
CCc1nc(SCC(=O)NC2CC2)c2c(C)c(C)sc2n1 | – | – | – | 51.9 | –
COCCN(Cc1cc2ccc(C)c(C)c2nc1Cl)C(=O)N1CCOCC1 | – | – | 55.3 | – | –
Brc1ccc(/C=N/Nc2nncc(-c3ccccc3)n2)o1 | · | · | – | – | –
COc1ccc(CNC[C@H]2O[C@@H](n3cnc4c(N)ncnc43)[C@H](O)[C@@H]2O)cc1OC | – | – | · | – | ·
O=C1N=C(N2CCOCC2)SC1=C1CCCCC1 | 6.8 | – | – | – | –
Cc1ccc(NC(=S)NC2CC3CCC(C2)N3Cc2ccco2)c(C)c1 (stereo not given) | – | – | – | – | –
CCOc1ccc(CCNC(=O)CS(=O)Cc2nc(-c3ccc(OC)cc3)oc2C)cc1OCC (stereo not given) | – | – | – | – | –
Cc1ccc(S(=O)(=O)N2CCOCC2)cc1NC(=O)CN1C(=O)NC(C)(c2ccc(Cl)cc2Cl)C1=O (stereo not given) | – | – | · | – | ·
CCN1C(=O)[C@H]2[C@H]3CN=C(SCc4ccc(C)cc4)N3[C@@](CC)(C(=O)OC)[C@H]2C1=O | – | – | · | · | ·
COc1ccc(C(=O)N2CCc3ccc(NC(=O)c4ccccn4)cc3C2)cc1F | – | – | – | · | –
CC(C#N)Sc1ncnc2sc(-c3ccccc3)cc12 (stereo not given) | – | – | – | – | –
O=C(Nc1ccccc1)c1ccc(NCCc2ccccc2)c([N+](=O)[O-])c1 | – | – | – | 50 | –
COC(=O)C1CCN(C(=O)COC(=O)c2ccc(=O)n(Cc3ccccc3)n2)CC1 | – | – | – | – | –
COc1cccc(CC(=O)NN2C(=O)NC3(CCCCC3)C2=O)c1 | – | – | · | – | ·
CC(C)OCCCNC(=O)COc1ccc2oc3c(c2c1)CCCC3 | – | – | – | – | –
Cc1cc(NCC(=O)Nc2ccc(C)c(S(=O)(=O)N3CCOCC3)c2)ccc1Br | – | – | · | · | ·
CC(NC(=O)CCCN1C(=O)c2ccccc2C1=O)c1ccc2c(c1)CCCC2 (stereo not given) | – | – | 203 | – | –
COc1ccc(-c2sc3ccc(OC)cc3c2C#CCCO)cc1 | – | – | – | 60.9 | –
CCN1C(=O)C(CC(=O)Nc2ccc(OC)cc2)N(Cc2ccc3c(c2)OCO3)C1=S (stereo not given) | – | – | – | – | -78
O=C1CC(NCc2cccs2)C(=O)N1c1ccc(Cl)cc1 (stereo not given) | – | – | – | 72.5 | –
C/C(=N\NC(=O)c1ccccc1)c1ccc2c(c1)OCO2 | 5.2 | – | – | – | –
OC(COc1ccc2ccccc2c1)CN1CCN(c2ccc(F)cc2)CC1 (stereo not given) | 6.9 | – | – | – | –
SMILES | NR0B1 inh | FXN GAA850 act | HSF1 activator | AHR activator | HSF1 inhib
COc1ccc(S(=O)(=O)Nc2ccccc2OC)cc1NC(=O)Cc1cccs1 | – | – | – | – | –
CCOc1ccc(-c2cnc(NCc3cccc4ccccc34)n2CCOC)cc1 | – | – | – | – | -83.3
NS(=O)(=O)c1ccc(CCNC(=O)c2ccc(C#CC3(O)CCCCC3)cc2)cc1 | – | – | – | – | -54
O=C(NN1CCOCC1)c1cc(-c2ccc(Br)cc2)nc2ccccc12 | – | – | – | 58 | –
O=C(CSc1nnc(-c2ccc3c(c2)OCO3)o1)Nc1ncc(C(F)(F)F)cc1Cl | – | – | – | – | –
O=C(CSc1ncnc2c1nnn2Cc1ccc(F)cc1)NC1CCCCC1 | – | – | – | – | –
CC(C)CNC(=S)N(CCN(C)C)Cc1cc2cc3c(cc2[nH]c1=O)OCO3 | – | – | – | – | –
Cc1cc(NC(=S)N(Cc2ccc(Cl)cc2)Cc2ccc(C(=O)O)cc2)ccc1Cl | – | – | 80.1 | – | –
c1ccc(-c2csc(Nc3ccc4c(c3)OCCO4)n2)cc1 | – | – | – | 61 | –
C/C(CC(=O)Nc1ccc2c(c1)OCCO2)=N\NC(=O)c1cccc(O)c1 | 6.4 | – | – | – | –
COc1ccc(N(CC(=O)NCc2ccc(F)cc2)C(=O)Cn2nnc(-c3ccc(C)o3)n2)cc1OC | – | – | – | – | -87
Cc1cc(C)c2cc(CN(CCN(C)C)C(=O)Nc3ccccc3Cl)c(=O)[nH]c2c1 | – | – | – | – | -50
CN(c1ccc(C(=O)COC(=O)C2CC2)cc1)S(C)(=O)=O | – | – | · | – | ·
Cc1ccc(CNC(=O)c2cn(C3CCCCC3)c(=O)c3c2c2ccccc2n3C)o1 | – | – | 79 | – | –
C/C(=N/NS(=O)(=O)c1ccccc1)c1ccc(Cl)cc1 | – | – | – | 53 | –
O=c1oc(-c2cccs2)nc2sc3c(c12)CCC3 | – | – | – | – | –
[O-]/[N+](=C/c1ccc(F)cc1)c1ccc(Cl)cc1 | – | – | – | 64 | –
CCC(=O)Nc1ccc(-c2cc3ccccc3oc2=O)cc1 | – | – | – | – | –
COc1cc(C(=O)CSc2nccn2C)cc(OC)c1OC | – | – | – | 47 | –
CCOC(=O)c1c(C)[nH]c(C(=O)Nc2cc(OCC)c(N3CCOCC3)cc2OCC)c1C | – | – | · | – | ·
O=C(O)c1c(-c2ccccc2)cnc2ccccc12 | – | – | · | · | ·
CN(Cc1ccccc1)C(=C(Cl)Cl)/C(=C1/NCCN1C)[N+](=O)[O-] | 5.4 | – | – | – | –
Cc1[nH]c2ccccc2c1/C=N/n1cnnc1 | – | – | – | – | –
Cc1oncc1-c1csc(-c2ccccc2)n1 | 5.3 | – | – | – | –
S=C(Nc1ccccc1)Nc1nc2ccccc2n1CCOc1ccccc1 | – | – | – | – | –
SMILES | NR0B1 inh | FXN GAA850 act | HSF1 activator | AHR activator | HSF1 inhib
COc1ccc(NC2CCCN(C(=O)CSc3ccncc3)C2)cc1 (stereo not given) | – | – | – | – | –
Nc1nc(NCCN2CCOCC2)nc(NCc2ccccc2)c1[N+](=O)[O-] | – | – | – | – | –
O=[N+]([O-])c1ccc(O)c(/C=N/n2c(-c3ccccc3)n[nH]c2=S)c1 | – | – | – | – | –
c1coc(-c2nc3nc4ccccc4nc3n2CC2CCCO2)c1 (stereo not given) | – | – | 56 | – | –
Cc1ccc(CNC(=O)CN(C2CCCCC2)S(C)(=O)=O)cc1 | – | – | – | – | –
Cc1cc(-c2n[nH]c(=S)n2/N=C/c2ccccc2[N+](=O)[O-])n[nH]1 | – | – | – | 48 | –
CCOC(=O)N1CCN(CC(=O)Nc2c(C(=O)OC)[nH]c3cc(C)ccc23)CC1 | – | – | – | 64.1 | –
CCCN(CC(=O)Nc1ccccc1C)C(=O)CSc1ccccc1C | – | – | · | – | ·
Cc1cc(C)n(-c2nc3ccccc3[nH]c2=O)n1 | 4.3 | – | – | – | –
NC(=S)N=Nc1ccc(O)cc1 | – | – | · | · | ·
